Screens deposited in PubChem BioAssay by National Center for Advancing Translational Sciences (NCATS).
Many of the other results were omitted from the sample, so hits are more common in it than they were.
12-LOX inh = blocks human arachidonate 12S-lipoxygenase; P18054; purified 12hLO, xylenol orange hydroperoxide absorbance; Potency, µM (series often up to 108 µM), for inactives: top-dose activity change, negative = inhibition, hits mostly inhibitors; 1.1% of 580,000 active; note: potency is the fitted concentration of half-maximal effect
Target sequence (P18054 whole entry, looked up): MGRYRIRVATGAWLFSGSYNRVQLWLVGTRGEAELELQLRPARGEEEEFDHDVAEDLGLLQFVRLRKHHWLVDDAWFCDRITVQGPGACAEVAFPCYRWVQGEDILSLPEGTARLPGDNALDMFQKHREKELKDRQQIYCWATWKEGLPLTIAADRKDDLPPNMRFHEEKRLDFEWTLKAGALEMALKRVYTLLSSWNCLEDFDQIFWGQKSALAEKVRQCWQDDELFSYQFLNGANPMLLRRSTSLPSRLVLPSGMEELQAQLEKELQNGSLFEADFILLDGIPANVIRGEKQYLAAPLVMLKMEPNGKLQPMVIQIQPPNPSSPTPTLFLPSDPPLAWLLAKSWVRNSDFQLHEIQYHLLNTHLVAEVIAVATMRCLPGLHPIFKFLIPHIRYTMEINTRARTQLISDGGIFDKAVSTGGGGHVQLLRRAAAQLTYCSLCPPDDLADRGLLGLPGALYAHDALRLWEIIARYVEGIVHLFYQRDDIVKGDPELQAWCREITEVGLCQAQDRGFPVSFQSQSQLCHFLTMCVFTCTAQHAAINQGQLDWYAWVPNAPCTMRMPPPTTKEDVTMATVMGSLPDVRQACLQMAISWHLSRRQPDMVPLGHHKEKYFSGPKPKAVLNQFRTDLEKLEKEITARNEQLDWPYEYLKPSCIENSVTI
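Purified human 12hLO (150 nM final) in 25 mM Hepes, 0.01% Triton X-100, pH 7.0 was preincubated 15 min at room temperature with compound. Then 40 uM arachidonic acid was added, 30 min. Hydroperoxide was read by Fe-XO absorbance ratio 573/405 nm.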
TDP1 cell noCPT = qHTS for Inhibitors of human tyrosyl-DNA phosphodiesterase 1 (TDP1): qHTS in cells in absence of CPT. DT40 Tdp1-/- hTDP1 cells, no CPT, ATP luminescence, 48 h. Potency, µM (highest dose often 46.2 µM), inactives show at the top dose activity change, negative = growth inhibition, actives largely listed as inhibitors. 15% of 420,000 active. AID 686978, 2013; note: potency is the fitted concentration of half-maximal effect; nearly all actives have a fitted effect of over 55% in size
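Chicken DT40 Tdp1-/- cells complemented with human TDP1, screened without camptothecin (DMSO vehicle only), 400 cells/well. Compounds pin-transferred, cells incubated at 37 °C for at least 48 hr. Growth read as ATP-dependent luminescence (CellTiter-Glo, 30 min at RT).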
HT1080NT lethal = kills 2HG-producing HT-1080-NT fibrosarcoma cells; AID 686970; 1.6% of 360,000 active; HT-1080-NT fibrosarcoma viability, CellTiter-Glo ATP luminescence, 48 h; Potency, µM (titrated, usually from 46.1 µM), without a hit: at the highest dose activity, negative = less viability, actives largely listed as cytotoxic;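 note: NT is the 2HG producing partner of a matched IDH1 knockdown line; potency is the fitted concentration of half-maximal effect; 0% = DMSO-treated cells and -100% = media-only wells without cells; nearly all actives have a fitted effect of over 55% in size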
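Luminescent CellTiter-Glo readout after 48 hours of compound exposure at 37 degrees C defined viability of HT-1080-NT cells. Activity was normalized to DMSO wells and cell-free media wells; concentration-response curves were fitted and assigned curve classes.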
HT1080 IDH1KD tx = kills HT-1080 cells with IDH1 knockdown; Potency, µM (doses to about 46.1 µM), for the others: at the top dose activity, negative = toxicity, usual class: cytotoxic; HT-1080 IDH1 knockdown viability, ATP luminescence, 48 h; AID 686971; 2% of 360,000 active;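 note: potency is the fitted concentration of half-maximal effect; 0% = DMSO wells and -100% = cell-free medium wells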
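Cytotoxicity counter-line: IDH1KD HT-1080, 48 h, CellTiter-Glo. Curves classed by r2, magnitude and activity.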
TDP1 cell CPT = DT40-hTDP1 cell growth loss with CPT. chicken DT40 Tdp1-/-;hTDP1 cells + 20 nM CPT, ATP luminescence, 48 h. Potency, µM (doses to about 46.2 µM), inactives show at the top dose activity change, negative = growth inhibition, hits mostly inhibitors. 12% of 420,000 active. AID 686979; note: potency is the fitted concentration of half-maximal effect; nearly all actives have a fitted effect of over 55% in size
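Chicken DT40 Tdp1-/- cells complemented with human TDP1, 400 cells/well, exposed to compounds plus 20 nM camptothecin for at least 48 h at 37 C; viability read as ATP content by CellTiter-Glo luminescence.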
IL-1B inflam inh = blocks inflammasome-driven IL-1 beta release; AID 743279; THP-1 LPS/ATP IL-1B secretion, AlphaLISA, 16 h; hits give low values; activity change, % at 57.5 µM; 4.7% of 360,000 active; in the data active = activity change below about -50%; inconclusive = mostly about -30% to -49%
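Secreted IL-1B measured by AlphaLISA bead assay after 16 h compound exposure of THP-1 cells; compounds (final up to 57.5 uM) added 1 h before LPS (250 ng/mL) and ATP (1.25 mM) stimulation; lower signal means less secretion.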
* marks the source's active call; other numbers are inactive results; ? = inconclusive; · = no result shown; [ ] = remark or other dose. Unless noted, calls come from the whole dose curve; as a rule, active = well fitted curve in the direction sought with a large enough effect; inconclusive = small, poorly fitted or top-dose-only effect, or another doubt; inactive = no such curve, though single readings can be large; an effect the other way counts as inactive or inconclusive. Unless noted, % is set by controls: 0 for no effect and ±100 for the full control effect.

SMILES	12-LOX inh	TDP1 cell noCPT	HT1080NT lethal	HT1080 IDH1KD tx	TDP1 cell CPT	IL-1B inflam inh
Cc1ccsc1CN(C)CC(=O)NCC(=O)Nc1ccc(F)c(F)c1F	5%	-10%	0%	-2%	-5%	-5
O=c1[nH]c(C2CCN(S(=O)(=O)c3ccccc3C(F)(F)F)CC2)nc2c1nnn2Cc1ccccc1	-22%	?	?	?	?	-51*
O=C(COc1ccc(Oc2ccccc2)cc1)NC1CCS(=O)(=O)C1 (stereo not given)	-1%	?	?	-13%	?	30
CC(C)(CNC(=O)c1cccc(F)c1)CNC(=O)c1cccc(F)c1	?	18µM*	-7%	11%	?	1
CCOc1cc(CNCCO)cc(Br)c1OCc1ccc(Cl)cc1Cl	4%	15µM*	?	21µM*	16µM*	-101*
Cc1ccc2nc(-c3ccc(F)cc3)c(CC3CCCCC3)n2c1	-19%	?	-2%	-14%	?	15
CCCCSc1nc2sc3c(c2c(=O)n1-c1ccccc1)CCN(C)C3	?	7.3µM*	0%	-3%	9.2µM*	-8
O=C(NCc1ccco1)C12CN(Cc3ccccc3)CC1C(c1ccc([N+](=O)[O-])cc1)=NO2 (stereo not given)	?	?	-13%	-5%	16µM*	-29
CN(C)c1ccc(O)c2c1CC1CC3C(N(C)C)C(=O)C(C(N)=O)=C(O)[C@@]3(O)C(=O)C1=C2O (stereo not given in full)	12%	1.8µM*	·	·	2.1µM*	-4
Nc1nc(-c2ccc(F)cc2)cs1	-10%	-14%	-5%	14%	-6%	-4
O=C(Nc1cccnc1Cl)c1cnn2c1NC(=C1CC1)C=C2C(F)F	·	8.9µM*	·	·	?	·
CC(CCC(=O)NN)C1CCC2C3CCC4CC(O)CCC4(C)C3CCC12C (stereo not given)	-16%	26µM*	-1%	-11%	1%	0
Cc1nc(-c2cn(C3CCCN(C(=O)c4ccccc4F)C3)nn2)no1 (stereo not given)	26%	·	·	·	·	·
Cn1nccc1-c1coc2c(C(=O)NCC3CCOCC3)cccc12	-3%	23µM*	0%	13%	?	65
COc1ccccc1CC(=O)N1CCC(c2n[nH]c(=O)n2Cc2ccc(F)cc2)CC1	-2%	·	·	·	·	·
Cc1nc(N2CCOCC2)c2c(C)c(C(=O)Nc3ccc(F)cc3F)sc2n1	-2%	?	-3%	-14%	-28%	-68*
Cc1ncc2c(c1CNC(=O)c1ccccc1F)CCN(C(=O)c1csc(-c3cccs3)n1)C2	94%	?	·	·	4%[9.04 µM]	·
Cc1ccc(O)c(NC(=O)CSc2n[nH]c(-c3ccccc3)n2)c1	-10%	16µM*	-8%	-22%	?	88
Cc1ccc(-c2nc(SCCOc3ccccc3C)n3[nH]c(=O)cc3n2)cc1	-26%	26µM*	·	·	23µM*	·
O=C1N(Cc2cccnc2)C[C@@H]2C[C@@H](c3ccccc3C#Cc3ccccc3)N3CCC[C@@]123	-13%	16µM*	0%	?	29µM*	-11
Nc1ccccc1SCc1c(Cl)cccc1Cl	-2%	-26%	-8%	-4%	?	-14
COc1ccc(NC(=O)C2CCCN(CCCc3ccccc3)C2)cc1OCC(C)C (stereo not given)	?	5.2µM*	?	-11%	7.3µM*	-85*
Nc1nc2ccccc2n1CCOc1ccc(F)cc1	9%	23µM*	?	?	?	-51*
CN(C)S(=O)(=O)c1ccc(C(=O)OCc2nnc(-c3ccccc3)o2)cc1	8%	-6%	16%	4%	9%	6
Cc1ccccc1-c1cc(C(=O)Nc2sc(C(=O)OC(C)C)c(C)c2C#N)c2ccccc2n1	0%	21µM*	?	?	23µM*	-27
SMILES	12-LOX inh	TDP1 cell noCPT	HT1080NT lethal	HT1080 IDH1KD tx	TDP1 cell CPT	IL-1B inflam inh
O=C(CC1CCN(C(=O)CCC2CCCCC2)C1)NCc1ccccc1 (stereo not given)	28%	·	·	·	·	·
C=CCC1(CC=C)CCCN1C(=O)C1CCC(=O)N(CCc2ccc(Cl)cc2)C1 (stereo not given)	7%	13µM*	4%	0%	18µM*	0
CCc1ccc(NC(=O)CC2C(=O)N(c3ccc(Cl)cc3)C(=O)N2Cc2ccco2)cc1 (stereo not given)	-74%	?	·	·	21µM*	·
COCc1nn(CC(=O)N(C)Cc2nccs2)c(=O)n1-c1ccccc1	-18%	·	·	·	·	·
CCOc1ccccc1CNC(=O)CCc1c(C)nn(-c2ccc(N3CCCCC3)nn2)c1C	-10%	21µM*	·	·	?	·
CCCCC(=O)N(C)c1c(CC)nc2c(OCCC)cccn12	-4%	-23%	1%	0%	-29%	17
Cc1c(Cl)cccc1NC(=O)C(C)n1nnc2sc3c(c2c1=O)CCCC3 (stereo not given)	-24%	-18%	·	·	?	·
COc1ccc2c(C)c(CC(=O)NCCN3CCOCC3)c(=O)oc2c1	60%	·	·	·	·	·
COc1ccc(NC(=O)CSC2=Nc3ccccc3C3=NC(CCC(=O)NCc4ccco4)C(=O)N23)cc1 (stereo not given)	5%	12µM*	·	·	12µM*	·
COc1cc(C(=O)Nc2scc(-c3ccc(Br)cc3)c2C(=O)O)cc(OC)c1OC	-62%	-5%	-6%	7%	-16%	2
O=C(c1ccc(CS(=O)Cc2cccc(Cl)c2)o1)N1CCN(c2ccc(F)cc2)CC1 (stereo not given)	-21%	16µM*	-1%	-2%	?	-11
CC(=O)Nc1cccc(NC(=O)c2ccco2)c1	-19%	12%	-4%	-12%	-9%	26
COc1cccc(C(=O)NCCC(C)C)c1	8%	·	·	·	·	·
Cc1ccc(C)c(N2CCN(CC3CCCCC3)CC2)c1	4.5µM*	?	-2%	-7%	?	25
CC(=O)NC(c1cccc(F)c1)c1nc(-c2csc3ccccc23)cs1 (stereo not given)	?	?	-24%	-16%	23µM*	-11
c1ccc(-c2cn(C[C@H]3CC[C@@H]([C@@H]4CC[C@H](Cn5cc(-c6ccccn6)nn5)O4)O3)nn2)nc1	?	-24%	5%	1%	-28%	3
CSc1nnc(C)c(=O)n1COC(=O)/C=C/c1ccc2c(c1)OCO2	-19%	-20%	13%	-3%	-2%	-5
CC1C[N+](=C2C=C(N3CCOCC3)CC(C)(C)C2)CC(C)O1 (stereo not given)	28µM*	-3%	4%	-3%	29%	-7
CCOC(=O)[C@]12CCCC=C1N(Cc1cccc3ccccc13)C(=O)[C@H](CC(=O)NCc1ccc(C)o1)C2	3%	?	?	?	?	-2
Cc1cccc(-c2nc(CS(=O)CC(=O)NCc3ccccc3)c(C)o2)c1 (stereo not given)	-6%	·	·	·	·	·
Nc1[nH]c(C(=O)c2ccc(Br)cc2)c(-c2ccc(Br)cc2)c1C(=O)NCc1cccc2ccccc12	-13%	·	·	·	·	·
CCOC(=O)C1=C(C)Nc2nc(SCc3ccccc3C)nn2C1c1cccs1 (stereo not given)	6%	·	·	·	·	·
